# Experimental data published in PubChem BioAssay.
# For some assays here: Potency and affinity values are given separately. Results filed as inconclusive are left out. Some of the results follow. Entries that show only a call come without a potency. Calls of active or inactive are those of the source.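 Rule for the calls, unless noted: active = signal-lowering compounds whose fitted half-maximal concentration is at or below twice the top tested dose in every run; inconclusive = runs disagree, flat 30 to 70% inhibition, or poor curve fit; inactive = the rest.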
# Assay: DNA binders by acridine orange displacement, dose response, counter-screen for EWS/Fli inhibitor project, biochemical, fluorescence polarization, cherry-pick (AID 720586;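 active = fitted curve reaches a 35% signal fall AC35 below twice the sample's top valid tested dose, actives reach about 48 µM in these data; inactive = the rest, including activity in the rising direction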;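 note: lower polarization ratio signals compound binding to DNA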)
# Conditions: salmon sperm DNA acridine orange fluorescence polarization; series mostly up to 68 µM
row,SMILES,AC35
1,C[C@@H]1CN([C@@H](C)CO)C(=O)c2cc(NS(=O)(=O)c3ccccc3)ccc2O[C@@H]1CN(C)Cc1ccc(C(=O)Nc2ccccc2N)cc1,inactive
2,COc1ccc(-c2nc3c(s2)CCc2onc(-c4ccc(OC)cc4)c2-3)cc1,inactive
3,COC(=O)C[C@@H]1CC[C@@H]2[C@H](COc3ccc(NC(=O)c4cccc(F)c4)cc3C(=O)N2C)O1,inactive
4,CCOc1cc2[nH]c(=S)n(Cc3ccc(C(=O)N4CCN(C)CC4)cc3)c(=O)c2cc1OCC,inactive
5,Cc1ccc(S(=O)(=O)Nc2ccc3c(c2)C(=O)N([C@@H](C)CO)C[C@@H](C)[C@@H](CN(C)Cc2ccc(C(=O)Nc4ccccc4N)cc2)O3)cc1,inactive
6,CCn1c(/C=N/NC(=O)c2ccc(OC)cc2)nc2ccccc21,inactive
7,Cc1ccc(C)c(S(=O)(=O)N2CCN(c3ncnc4sccc34)CC2)c1,inactive

# Assay: inhibitors of CMV-promoter luciferase reporter, dose response, counter-screen for Pax8 inhibitor project, cell-based, HEK293, luminescence, dry powder (AID 743020);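 note: HEK293 cells stably expressing the CMV luciferase reporter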
# Conditions: SteadyGlo luminescence, 24 h; series mostly up to 35 µM
row,SMILES,outcome
1,C[C@@H]1CCCCO[C@H](CN(C)S(=O)(=O)c2ccc(F)cc2)[C@H](C)CN([C@@H](C)CO)C(=O)c2cc(NS(=O)(=O)c3ccc(Cl)cc3)ccc2O1,inactive
2,COc1ccccc1C#Cc1ccc2c(c1)O[C@@H](CN(C)Cc1ccncc1)[C@H](C)CN([C@H](C)CO)S2(=O)=O,inactive
3,COc1cccc(-c2ccc3c(c2)[C@H]2[C@H](CCN2S(=O)(=O)c2ccccc2F)[C@@H](CO)N3)c1,inactive
4,C[C@H](CO)N1C[C@H](C)[C@@H](CN(C)S(=O)(=O)c2ccc(-c3ccccc3)cc2)OCc2cn(nn2)CCCC1=O,inactive
5,C[C@@H]1CCCCO[C@@H](CN(C)Cc2ccc(Cl)c(Cl)c2)[C@@H](C)CN([C@@H](C)CO)C(=O)c2cc(NC(=O)Nc3ccccc3)ccc2O1,inactive
6,C[C@@H]1CCCCO[C@H](CN(C)C(=O)Nc2cccc3ccccc23)[C@H](C)CN([C@@H](C)CO)C(=O)c2cc(NS(=O)(=O)c3ccc(Cl)cc3)ccc2O1,inactive
7,O=C(CN1C(=O)c2ccccc2S1(=O)=O)c1ccc2c(c1)OCCO2,inactive
8,C[C@@H]1CN([C@H](C)CO)C(=O)c2cc(NC(=O)Nc3ccccc3)ccc2O[C@@H](C)CCCCO[C@H]1CN(C)Cc1ccc(C(F)(F)F)cc1,inactive
9,C[C@@H]1CN([C@H](C)CO)C(=O)c2cc(NS(=O)(=O)c3ccc(F)cc3)ccc2O[C@@H](C)CCCCO[C@@H]1CN(C)Cc1ccccc1,inactive
10,C[C@@H]1CN([C@@H](C)CO)C(=O)Cc2cc(NC(=O)CCCCCC(=O)Nc3ccccc3N)ccc2O[C@@H]1CN(C)Cc1ccc(C(F)(F)F)cc1,inactive
11,O=C(Nc1cccc(F)c1)N1CCCCN2[C@H](CO)[C@@H](c3ccc(C#Cc4ccccc4)cc3)[C@H]2C1,inactive
12,COc1ccc(S(=O)(=O)N(C)C[C@@H]2OCCCC[C@H](C)Oc3ccc(NS(=O)(=O)c4ccccc4)cc3C(=O)N([C@H](C)CO)C[C@H]2C)cc1,inactive
13,COc1ccc(S(=O)(=O)Nc2ccc3c(c2)C(=O)N([C@@H](C)CO)C[C@H](C)[C@@H](CN(C)C(=O)Nc2ccc(F)cc2)OCCCC[C@H](C)O3)cc1,inactive
14,COc1ccccc1C#Cc1ccc2c(c1)O[C@@H](CN(C)Cc1ccncc1)[C@H](C)CN([C@@H](C)CO)S2(=O)=O,inactive
15,COc1ccc(CN(C)C[C@H]2OCCCC[C@H](C)Oc3ccc(NC(=O)Nc4ccc(C(F)(F)F)cc4)cc3C(=O)N([C@H](C)CO)C[C@H]2C)cc1,inactive
16,Cc1cccc(-c2ccc(C3[C@@H]4CN(C(=O)Nc5ccc(C(F)(F)F)cc5)C[C@H]3N4)cc2)c1 (some centres not stated),inactive
17,C[C@@H]1CN([C@@H](C)CO)S(=O)(=O)c2ccc(C#Cc3ccncc3)cc2O[C@H]1CN(C)C(=O)Nc1ccc2c(c1)OCO2,inactive
18,C[C@@H]1CCCCO[C@H](CN(C)Cc2ccc(C(F)(F)F)cc2)[C@@H](C)CN([C@@H](C)CO)C(=O)c2cc(NC(=O)Cc3ccccc3)ccc2O1,inactive
19,C[C@H]1CCCCO[C@H](CN(C)C(=O)Nc2cccc3ccccc23)[C@@H](C)CN([C@@H](C)CO)C(=O)c2cc(NS(=O)(=O)c3ccc(Cl)cc3)ccc2O1,inactive
20,CCCC#Cc1ccc([C@@H]2[C@@H](C#N)N(C(=O)C3CCCCC3)[C@H]2CO)cc1,inactive
21,C[C@H]1CN([C@@H](C)CO)C(=O)Cc2cc(NC(=O)NC3CCCCC3)ccc2O[C@@H]1CN(C)Cc1ccc(-c2ccccc2)cc1,inactive

# Assay: non-specific cell cytotoxicity, dose response, cytotoxicity control for PAX8 inhibitor project, plate reader, dry powder samples (AID 743021; call rule not given here)
# Conditions: cell line, non-specific cytotoxicity counter-screen; series mostly up to 35 µM
row,SMILES,outcome
1,COc1cccc(-c2ccc3c(c2)[C@H]2[C@H](CCN2S(=O)(=O)c2ccccc2F)[C@@H](CO)N3)c1,inactive
2,C[C@@H]1CCCCO[C@@H](CN(C)Cc2ccc(Cl)c(Cl)c2)[C@@H](C)CN([C@@H](C)CO)C(=O)c2cc(NC(=O)Nc3ccccc3)ccc2O1,inactive
3,O=C(CN1C(=O)c2ccccc2S1(=O)=O)c1ccc2c(c1)OCCO2,inactive
4,COc1cc(-c2cnc3c(NC=O)cc(-c4cccc(NC(C)=O)c4)cn23)cc(OC)c1OC,inactive
5,C[C@@H]1CN([C@H](C)CO)C(=O)c2cc(NC(=O)Nc3ccccc3)ccc2O[C@@H](C)CCCCO[C@H]1CN(C)Cc1ccc(C(F)(F)F)cc1,inactive
6,C[C@@H]1CN([C@H](C)CO)C(=O)c2cc(NC(=O)Nc3ccc(F)cc3)ccc2O[C@@H](C)CCCCO[C@H]1CN(C)Cc1ccc(C(F)(F)F)cc1,inactive
7,O=C(Nc1ccc(F)cc1)N1CC(=O)N2[C@@H](CO)[C@H](c3ccc(-c4ccc(F)cc4)cc3)[C@@H]2C1,inactive
8,C[C@@H]1CCCCO[C@H](CN(C)Cc2ccc(C(F)(F)F)cc2)[C@@H](C)CN([C@@H](C)CO)C(=O)c2cc(NC(=O)Nc3ccc(F)cc3)ccc2O1,inactive
9,COc1ccc(S(=O)(=O)N(C)C[C@@H]2OCCCC[C@H](C)Oc3ccc(NS(=O)(=O)c4ccccc4)cc3C(=O)N([C@H](C)CO)C[C@H]2C)cc1,inactive
10,C[C@@H]1CN([C@H](C)CO)C(=O)c2cc(NS(=O)(=O)c3ccc(Cl)cc3)ccc2O[C@@H](C)CCCCO[C@H]1CN(C)C(=O)Nc1ccc(C(F)(F)F)cc1,inactive
11,COc1ccc(CN(C)C[C@H]2OCCCC[C@H](C)Oc3ccc(NC(=O)Nc4ccc(C(F)(F)F)cc4)cc3C(=O)N([C@H](C)CO)C[C@H]2C)cc1,inactive
12,C#CCN(C[C@@H]1[C@@H](OC(=O)NCc2ccccc2F)[C@@H](OC(=O)NCc2ccccc2F)Cn2c(=O)ccc(=O)n21)S(=O)(=O)c1ccc(C)cc1,inactive
13,C[C@@H]1CCCCO[C@H](CN(C)Cc2ccc(Cl)c(Cl)c2)[C@@H](C)CN([C@@H](C)CO)C(=O)c2cc(NC(=O)Nc3ccccc3)ccc2O1,inactive
14,C[C@@H]1CN([C@@H](C)CO)S(=O)(=O)c2ccc(C#Cc3ccncc3)cc2O[C@H]1CN(C)C(=O)Nc1ccc2c(c1)OCO2,inactive
15,C[C@@H]1CCCCO[C@H](CN(C)Cc2ccc(C(F)(F)F)cc2)[C@@H](C)CN([C@@H](C)CO)C(=O)c2cc(NC(=O)Cc3ccccc3)ccc2O1,inactive
16,CN1c2ccc(-c3cccc(C#N)c3)cc2[C@H]2[C@H](CCN2S(=O)(=O)c2ccccc2F)[C@H]1CO,inactive
17,C[C@@H]1CN([C@H](C)CO)C(=O)c2cc(NC(=O)Nc3ccc(F)cc3)ccc2O[C@@H](C)CCCCO[C@@H]1CN(C)Cc1ccc(C(F)(F)F)cc1,inactive
18,C[C@H](CO)N1C[C@H](C)[C@@H](CN(C)C(=O)c2ccc3c(c2)OCO3)Oc2cc(C#Cc3ccccc3F)ccc2S1(=O)=O,inactive
19,C[C@H]1CCCCO[C@H](CN(C)C(=O)Nc2cccc3ccccc23)[C@@H](C)CN([C@@H](C)CO)C(=O)c2cc(NS(=O)(=O)c3ccc(Cl)cc3)ccc2O1,inactive
